Experimental data taken from PubChem BioAssay AID1845225 (National Center for Advancing Translational Sciences (NCATS), 2023).
Inconclusive results are not listed. Calls of active or inactive are those of the source. Calls come from the whole dose curve; as a rule, active = well fitted curve in the direction sought with a large enough effect; inconclusive = small, poorly fitted or top-dose-only effect, or effect the other way, or another doubt; inactive = no such curve, though single readings can be large or run the other way.

assay: Confirmatory redox qHTS assay for identification of artifact compounds.;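 note: 0% = DMSO and 100% = DA3003 at 10 µM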; settings: Amplex Red/HRP redox cycling with DTT, fluorescence; series mostly up to 39 µM
How it was run: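 Amplex Red (25 uM final) and HRP (250 mU/mL final) in HBSS, compound 15 min, then 250 uM DTT final 30 min, room temperature, dark; fluorescence 525/598 nm, normalized to DMSO and 10 uM DA3003, Hill fitted.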

outcome, inactive:
Cc1ccc(C)c(N2CCN(S(=O)(=O)c3cc(Br)cc4c3N(C(=O)C3CC3)CC4)CC2)c1, COc1cccc(CNC(=O)C2Cc3cc(S(=O)(=O)N4CCCCCC4)ccc3N2C(C)=O)c1 (stereo not given), CC(=NCc1ccccc1)c1ccccc1O, COc1cc2nc(N3CCCCC3)nc(NC(C)C)c2cc1OC, CCc1ccc(CN(Cc2ccco2)C(=O)c2ccc(OC)cc2)cc1, O=c1c2ccccc2sn1-c1cc(S(=O)(=O)N2CCOCC2)ccc1N1CCCCC1, COc1cc2c3cc1OCc1c(O)c(OC)cc4c1C(Cc1ccc(cc1)Oc1cc(ccc1O)CC3N(C)CC2)N(C)CC4 (stereo not given), COc1cccc(-c2nc3cc(NC(=O)c4cccnc4)ccc3o2)c1, COc1ccc(C(=O)O)cc1Nc1nc2ccc(C)cc2n2cnnc12, Cc1cccc(NC(=O)CN2C(=O)C(c3ccc(F)cc3)=NC23CCCCCC3)c1, CCCC(=O)O[C@]1(C(=O)COC(C)=O)CC[C@H]2[C@@H]3C[C@H](F)C4=CC(=O)C=C[C@]4(C)[C@@]3(F)[C@@H](O)C[C@@]21C, COc1ccc(N2C(=O)c3ccccc3C2=O)cc1, CCCCCCCCOc1ccc(C(=O)O)cc1, CCOc1ccc(C[C@H]2NC(=O)CCSSC[C@@H](C(=O)N3CCC[C@H]3C(=O)N[C@@H](CCCN)C(=O)NCC(N)=O)NC(=O)[C@H](CC(N)=O)NC(=O)[C@H]([C@@H](C)O)NC(=O)[C@H]([C@@H](C)CC)NC2=O)cc1, Oc1ccc(CNc2cccc(F)c2F)c2cccnc12, COc1cc2c(NC3CCN(C)CC3)nc(N3CCCN(C)CC3)nc2cc1OCCCN(C)C, CCOc1ccc(CNC(=O)CN2C(=O)CSc3c2c(C)nn3-c2ccccc2)cc1, O=C(Cn1nc2c(cc1=O)CCCC2)Nc1ccc(F)cc1F, O=C(Nc1cccc(Br)c1)N1CCC(CN2CCCCC2)CC1, O=C(Nc1nnc(S(=O)(=O)N2CCCC2)s1)c1ccccc1Cl, CCCCN1C(=O)c2[nH]nc(-c3ccccc3O)c2C1c1ccc(C(C)(C)C)cc1 (stereo not given), CN1C(C(=O)Nc2ccc(F)cc2F)=CC(c2cccs2)=NS1(=O)=O, COc1cc2c(NC3CCN(C(C)C)CC3)nc(C3CCCCC3)nc2cc1OCCOCCN(C)C, CC(O)COCC1OC2OC3C(COCC(C)O)OC(OC4C(COCC(C)O)OC(OC5C(COCC(C)O)OC(OC6C(COCC(C)O)OC(OC7C(COCC(C)O)OC(OC8C(COCC(C)O)OC(OC1C(OCC(C)O)C2OCC(C)O)C(OCC(C)O)C8OCC(C)O)C(OCC(C)O)C7OCC(C)O)C(OCC(C)O)C6OCC(C)O)C(OCC(C)O)C5OCC(C)O)C(OCC(C)O)C4OCC(C)O)C(OCC(C)O)C3OCC(C)O (stereo not given), O=C(NCCC1=CCCCC1)c1ccc2c(c1)N(Cc1cccc(Cl)c1)C(=O)c1ccccc1S2=O (stereo not given), CC1=C(/C=C/C(C)=C/C=C/C(C)=C\C(=O)O)C(C)(C)CCC1, Cc1ccc(C)c(NC(=O)CC2NCCNC2=O)c1 (stereo not given), Cn1cc(CN(C(=O)Nc2ccc(Cl)c(Cl)c2)C2CCCCC2)c2ccccc21, CN(C)CCNC(=O)CN1C(=O)CCn2nc(-c3cn(C)c4ccccc34)cc21, O=C(Nc1nnc(-c2ccccc2)s1)c1ccc(S(=O)(=O)N2CCCC2)cc1, Cc1cc(C)nc(NC(=S)N2CCN(c3ccc(F)c(F)c3F)CC2)c1, COC(=O)c1c(SC)nc2ccccc2c1OCc1ccc(Br)cc1, CCOC(=O)c1c(C)[nH]c(CCC(=O)NCCCN2CCN(c3ccc(F)cc3)CC2)c1C, COc1ccc(C(CNC(=O)c2oc3cc(C)c(C)cc3c2C)N2CCCCC2)cc1 (stereo not given), O=C1c2ccccc2C(=O)N1c1ccc2ncccc2c1, CN1C(CC(=O)c2ccccc2)CCCC1CC(O)c1ccccc1 (stereo not given), CC(=O)N1CCC(C(=O)Nc2nnc(C(C)C)s2)CC1, Cc1ccc(C(=O)CSc2nc(-c3ccccc3)nc3c2CCCC3)c(C)c1, Cc1nc(S(=O)(=O)N2CCN(c3ccccc3F)CC2)cn1C

Redox activity vs DA3003, inactive:
CCCCCC(O)/C=C/C=C\CCCCCCCC(=O)O (stereo not given) -1.07% [at 0.303 µM]
